Screens (PubChem BioAssay)
D1 ag: agonists of human D1 dopamine receptor; P21728; HEK293 T-REx D1 cells, calcium flux, agonist mode; activation, % at 2 µM; hit rate 1% among 360,000; AID 504660; note: 0% is about no effect
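Inducible HEK293 T-REx D1 cells, force-coupled to calcium signalling, were plated at 4000 cells/well with tetracycline and held overnight at 30 C. After no-wash calcium dye loading, compound-evoked calcium rise over 180 s flagged agonists.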
TRHR agonist: agonists of human TRH receptor; P34981; TRHR cells, calcium flux fluo-8, FDSS agonist mode; activation, % at 2 µM; hit rate 0.18% among 360,000; AID 493084; note: 0% is about no effect
Target sequence (P34981 whole entry, looked up): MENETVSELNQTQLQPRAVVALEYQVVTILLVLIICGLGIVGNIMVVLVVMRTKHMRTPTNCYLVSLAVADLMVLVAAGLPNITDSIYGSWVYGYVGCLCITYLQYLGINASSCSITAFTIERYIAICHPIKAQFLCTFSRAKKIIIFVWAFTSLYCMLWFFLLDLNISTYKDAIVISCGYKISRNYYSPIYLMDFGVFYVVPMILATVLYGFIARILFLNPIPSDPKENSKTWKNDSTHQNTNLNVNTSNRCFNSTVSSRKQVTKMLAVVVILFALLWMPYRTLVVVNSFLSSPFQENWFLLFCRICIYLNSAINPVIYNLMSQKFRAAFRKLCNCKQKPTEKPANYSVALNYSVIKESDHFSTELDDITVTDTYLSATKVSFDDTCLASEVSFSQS
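TRHR-expressing cells loaded with fluo-8 calcium dye; 23 nL library compound pin-transferred, kinetic FDSS fluorescence (Ex 480/Em 530) recorded about 180 s for agonist-induced calcium release, before a 10 nM TRH EC20 addition for potentiator mode.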
TRHR enhancer: TRH receptor (human) allosteric enhancement; TRHR cells, fluo-8 calcium fluorescence, EC20 TRH enhancement; hit rate 0.66% among 360,000; enhancement, % at 2 µM; AID 493056; P34981; in the data active = enhancement above about 30%; note: 0% is about no effect
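Enhancer read-out: after compound pinning and an initial kinetic agonist-mode read, an EC20 of TRH (10 nM final) was injected and fluo-8 calcium signal (Ex 480/Em 530) followed at 1 s/cycle for 100 cycles in TRHR-expressing cells.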
D1 PAM: human D1 dopamine receptor positive modulation; hit rate 0.036% among 360,000; potentiation, % at 10 µM; AID 504651; P21728; HEK293 TREx D1 cells, calcium flux, dopamine EC20 potentiation; in the data active = potentiation above about 30%; note: 0% is about no effect
D1 antag: blocks dopamine activation of the human D1 receptor | HEK293 TREx D1 cells, calcium flux, dopamine EC80; hits give low values | activity change, negative = inhibition, % at 10 µM | hit rate 3.2% among 360,000 | AID 504652; in the data active = activity change below about -30%; note: % is set by controls: 0 for no effect and ±100 for the full control effect
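HEK293 T-REx cells expressing inducible, force-coupled D1 receptor; no-wash Ca dye, 30–90 min RT. Cmpd → 180 s read at 1 Hz → EC80 DA → 180 s read.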
An asterisk follows results filed as active; . = no result shown. Hits are enriched below; roughly 4.7% of the tested compounds scored in any of these assays. Cut-off read from the data, not from the text of the source, unless noted: active = activation above about 30%; inactive = the rest.

SMILES	D1 ag	TRHR agonist	TRHR enhancer	D1 PAM	D1 antag
CCc1ccc(NS(=O)(=O)c2ccc(-c3cc(C)no3)cc2)cc1	11	1	5	-3	-5
COc1cccc2cc(C(=O)N(Cc3cccs3)CC3CCCO3)c(=O)oc12 (stereo not given)	1	0	3	-4	-38*
COc1ccccc1C(=O)NCCn1cc(SCC(=O)Nc2ccccc2F)c2ccccc21	1	-2	-7	-5	-8
Cc1cc2nc(-c3ccc[nH]c3=O)[nH]c2cc1C	1	0	0	-9	-65*
CCCNC(=O)c1cnn2c(C(F)F)cc(-c3ccccc3)nc12	2	0	30*	-4	-6
Nc1nc(Nc2cc(F)cc(F)c2)nc(NC2CCCC2)n1	3	1	1	1	25
COc1cc(OC)c(NC(=O)C(C)n2c(=O)cc(-c3ccccc3)c3c(C)nn(C)c32)cc1Cl (stereo not given)	4	0	-6	-4	23
COc1ccc(/C=C2/SC(=S)N(NS(=O)(=O)c3ccc(C)cc3)C2=O)cc1	6	-1	8	.	-47*
O=C(Nc1cccc(OCc2cc(=O)n3c4c(sc3n2)CCCC4)c1)c1ccc(F)cc1	-1	-2	4	-6	-31*
CCOC(=O)C1=C(C)OC(N)=C(C(=O)OCC)C1c1ccncc1 (stereo not given)	0	0	-9	0	0
Cc1ccccc1S(=O)(=O)Nc1cccnc1	1	0	-1	-4	1
Nn1c(SCC(=O)N2CCc3ccccc3C2)nnc1-c1cccs1	0	-1	3	-1	20
COc1cccc(-n2c(SCC#N)nnc2-c2cnccn2)c1	1	0	-7	3	-9
Oc1c(C=Nc2cccnc2)sc2ccccc12	5	1	-1	4	9
COC(=O)C1=C(C)N(Cc2ccccc2)C(=S)N[C@H]1c1ccccc1	3	2	-1	-6	3
COc1cccc(Cn2c(C)c(CNCc3ccccc3Cl)c(C(=O)O)c2C)c1	4	1	-2	2	25
CC(=O)c1cc(C(=O)N2CCCC(C(=O)c3ccc(Cl)cc3)C2)cs1 (stereo not given)	5	0	-3	2	-33*
Cc1cc(C)c(S(=O)(=O)N/N=C/c2ccc3c(c2)OCO3)c(C)c1	2	1	0	-3	-72*
CCN(CC)S(=O)(=O)c1ccc(C(=O)/C=C/c2ccc(-c3ccc([N+](=O)[O-])cc3)o2)cc1	9	3	24	-8	-54*
CC(=O)N1c2ccc(S(=O)(=O)N3CCCCCC3)cc2CC1C(=O)NCc1ccccc1 (stereo not given)	0	1	-3	0	4
COc1ccc(-n2c(=O)c3ccccc3n(Cc3ccc(F)cc3Cl)c2=O)cc1OC	-2	-1	8	-2	-2
O=c1c2sccc2n(Cc2cc(=O)n3ccccc3n2)c(=O)n1-c1cccc(C(F)(F)F)c1	-3	-2	2	0	-15
C[C@H](NC(=O)N1CCn2c1nc1ccccc12)C(=O)NC1CC1	-2	0	-23	-3	-85*
Cc1ccccc1CNC(=O)C(=O)NCC(c1ccco1)S(=O)(=O)c1cccs1 (stereo not given)	7	0	-7	3	.
O=C(NC1CCN(Cc2cccc([N+](=O)[O-])c2)CC1)c1ccccc1	6	0	-4	-20	-57*
SMILES	D1 ag	TRHR agonist	TRHR enhancer	D1 PAM	D1 antag
O=C(Nc1nnc(C2=COCCO2)o1)c1ccc(Cl)cc1	-1	0	12	5	-21
COc1cccc(C=Nc2ccc(N3CCOCC3)cc2)c1O	4	-2	36*	5	-8
Cc1nc2sc(C(c3ccco3)N3CC(C)OC(C)C3)c(O)n2n1 (stereo not given)	0	0	31*	7	4
COc1ccc(NC(=O)CN2C(=O)C3(SCC(=O)N3c3cccc(OC)c3)c3ccccc32)cc1 (stereo not given)	1	0	-15	-5	0
O=C(CN1CCN(C2CCCCC2)CC1)c1ccc2cc[nH]c2c1	1	0	-2	4	-36*
COc1ccccc1CNC(=O)c1cn(C)c2ccc(S(=O)(=O)N(C)C3CCCCC3)cc2c1=O	4	0	3	15	-37*
Cc1ccc(S(=O)(=O)N2CCN(S(=O)(=O)N3CCC(C)CC3)CC2)c(C)c1	3	0	-3	0	5
O=C(C1CCC(=O)N(C2CCCC2)C1)N1CCC(Oc2cccc(F)c2)CC1 (stereo not given)	2	1	0	-5	8
